In ChEMBL document CHEMBL3988442, “University of Dundee, Small-Polar-MMV Screening Library” (2021):
For some of these results: Measured potencies and affinities stand elsewhere.

What was measured:
Parameters in all cases: scale not given: direction of the effect not stated beside the values
[1] = molecular target: Protein translocase subunit SecA (Escherichia coli (strain K12)) (UniProt P10408); test: Assay to Identify E. coli SecA ATPase Inhibitors; type: functional; conditions: 30 µM
[2] = molecular target: T1, Ubiquitin-activating enzyme e1, putative (Leishmania donovani (strain BPK282A1)) (UniProt E9BSI1); test: Leishmania donovani Ubiquitin Activating Enzyme (LdE1); type: functional; conditions: 30 µM
T1 sequence (whole entry): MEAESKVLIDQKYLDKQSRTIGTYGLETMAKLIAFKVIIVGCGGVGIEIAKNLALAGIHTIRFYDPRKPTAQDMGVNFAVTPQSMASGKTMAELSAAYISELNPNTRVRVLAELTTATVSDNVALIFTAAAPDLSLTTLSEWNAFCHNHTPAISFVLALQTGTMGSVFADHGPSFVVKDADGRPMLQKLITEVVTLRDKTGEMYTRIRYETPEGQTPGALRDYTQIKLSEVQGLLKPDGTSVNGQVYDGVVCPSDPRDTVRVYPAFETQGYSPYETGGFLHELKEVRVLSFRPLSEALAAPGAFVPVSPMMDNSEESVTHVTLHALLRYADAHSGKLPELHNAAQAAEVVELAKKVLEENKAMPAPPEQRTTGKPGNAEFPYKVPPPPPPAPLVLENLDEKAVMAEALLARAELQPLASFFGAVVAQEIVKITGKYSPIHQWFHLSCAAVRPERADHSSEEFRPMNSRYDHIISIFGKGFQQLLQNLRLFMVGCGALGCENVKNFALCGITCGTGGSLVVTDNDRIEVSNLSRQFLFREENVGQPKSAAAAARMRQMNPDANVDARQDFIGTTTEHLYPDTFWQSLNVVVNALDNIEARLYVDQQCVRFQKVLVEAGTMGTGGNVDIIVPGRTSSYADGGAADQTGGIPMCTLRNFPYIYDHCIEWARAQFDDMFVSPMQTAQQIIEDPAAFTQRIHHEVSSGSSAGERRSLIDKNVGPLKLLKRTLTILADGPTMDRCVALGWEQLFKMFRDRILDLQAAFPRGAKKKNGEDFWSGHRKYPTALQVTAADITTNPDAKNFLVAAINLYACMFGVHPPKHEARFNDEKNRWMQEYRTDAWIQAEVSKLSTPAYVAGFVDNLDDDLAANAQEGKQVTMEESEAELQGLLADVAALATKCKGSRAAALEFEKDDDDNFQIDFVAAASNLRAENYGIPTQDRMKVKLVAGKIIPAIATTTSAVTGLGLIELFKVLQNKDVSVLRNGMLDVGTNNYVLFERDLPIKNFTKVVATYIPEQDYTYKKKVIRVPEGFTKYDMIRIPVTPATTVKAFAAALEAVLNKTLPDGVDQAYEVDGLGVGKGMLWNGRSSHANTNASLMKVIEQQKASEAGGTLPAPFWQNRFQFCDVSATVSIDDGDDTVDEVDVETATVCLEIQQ

[3] = molecular target: AMP-activated protein kinase, AMPK (Homo sapiens) (UniProt P54646+O43741+P54619+Q9UGJ0+Q9Y478+Q13131+Q9UGI9); test: AMP-dependent Kinase enzyme assay. An in vitro enzyme assay that detects ADP turnover that is directly proportional to AMPK activity. This uses naive AMPK that is activated during the assay with MK-8722; type: functional; conditions: 30 µM
[4] = molecular target: Sialic acid-binding Ig-like lectin 9 (Homo sapiens) (UniProt Q9Y336); test: Hs-Siglec9 ALPHAscreen SOP 20170721; conditions: 10 µM
Sialic acid-binding Ig-like lectin 9 (Homo sapiens), sequence (Q9Y336 whole entry): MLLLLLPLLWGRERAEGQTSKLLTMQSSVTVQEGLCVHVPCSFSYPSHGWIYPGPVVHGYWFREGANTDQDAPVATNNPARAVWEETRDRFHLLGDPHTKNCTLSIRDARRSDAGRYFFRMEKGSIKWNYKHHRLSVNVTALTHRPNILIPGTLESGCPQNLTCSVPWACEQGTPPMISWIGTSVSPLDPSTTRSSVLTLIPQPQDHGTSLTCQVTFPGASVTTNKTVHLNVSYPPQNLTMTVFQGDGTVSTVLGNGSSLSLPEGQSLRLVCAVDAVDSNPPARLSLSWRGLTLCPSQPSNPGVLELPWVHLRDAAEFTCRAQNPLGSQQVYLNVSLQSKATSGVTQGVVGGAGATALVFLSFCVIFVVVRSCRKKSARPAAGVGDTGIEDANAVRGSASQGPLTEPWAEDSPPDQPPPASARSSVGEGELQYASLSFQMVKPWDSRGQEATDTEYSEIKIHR

Trypanosoma cruzi = test: Trypanosoma cruzi phosphomannomutase and mannose-1-phosphate guanylyltransferase assay; type: functional; conditions: 10 µM
[5] = molecular target: T2, Arginase-2, mitochondrial (Homo sapiens) (UniProt P78540); test: in vitro enzyme assay to detect the production of urea directly proportional to the activity of Arginase II; type: functional; conditions: 33.3 µM; further: in the data most compounds retested in dose-response had high values
T2 sequence (whole entry): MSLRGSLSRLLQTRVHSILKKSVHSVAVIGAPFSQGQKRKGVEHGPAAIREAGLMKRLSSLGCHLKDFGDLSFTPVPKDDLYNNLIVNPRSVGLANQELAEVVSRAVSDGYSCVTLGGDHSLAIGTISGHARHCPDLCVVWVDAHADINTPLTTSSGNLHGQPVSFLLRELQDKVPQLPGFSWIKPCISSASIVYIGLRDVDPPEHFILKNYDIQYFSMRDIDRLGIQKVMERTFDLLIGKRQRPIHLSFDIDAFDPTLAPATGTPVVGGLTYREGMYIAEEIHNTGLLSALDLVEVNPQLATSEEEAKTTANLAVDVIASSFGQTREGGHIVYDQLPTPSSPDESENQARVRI

[6] = molecular target: T3, Proteasome subunit beta (Trypanosoma cruzi) (UniProt O96673); test: Trypanosoma cruzi proteasome chymotrypsin-like activity (TcProtChymo) assay.; further: in the data most compounds retested in dose-response had high values; type: functional; conditions: 9.37 µM
T3 sequence (whole entry): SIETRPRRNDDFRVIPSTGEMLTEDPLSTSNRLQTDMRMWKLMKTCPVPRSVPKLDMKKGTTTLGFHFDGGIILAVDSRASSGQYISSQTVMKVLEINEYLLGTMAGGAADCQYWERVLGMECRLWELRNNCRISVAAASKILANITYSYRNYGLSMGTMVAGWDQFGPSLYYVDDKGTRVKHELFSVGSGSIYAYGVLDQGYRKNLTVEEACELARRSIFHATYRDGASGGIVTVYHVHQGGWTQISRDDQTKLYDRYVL

Homo sapiens = species: Homo sapiens; test: To identify inhibition of the IFN signalling (Jak-Stat) pathway via expression of an eGFP reporter gene under the control of an IFN-stimulated response element (ISRE) containing MxA promoter.; type: functional; conditions: 30 µM
[7] = molecular target: T4, Tyrosyl-tRNA synthetase, putative (Trypanosoma cruzi (strain CL Brener)) (UniProt Q4DSP6); test: Trypanosoma cruzi tyrosyl tRNA synthetase (TcYRS) _High Tyrosine SOP; type: functional; conditions: 30 µM; further: in the data most compounds retested in dose-response had high values
T4 sequence (whole entry): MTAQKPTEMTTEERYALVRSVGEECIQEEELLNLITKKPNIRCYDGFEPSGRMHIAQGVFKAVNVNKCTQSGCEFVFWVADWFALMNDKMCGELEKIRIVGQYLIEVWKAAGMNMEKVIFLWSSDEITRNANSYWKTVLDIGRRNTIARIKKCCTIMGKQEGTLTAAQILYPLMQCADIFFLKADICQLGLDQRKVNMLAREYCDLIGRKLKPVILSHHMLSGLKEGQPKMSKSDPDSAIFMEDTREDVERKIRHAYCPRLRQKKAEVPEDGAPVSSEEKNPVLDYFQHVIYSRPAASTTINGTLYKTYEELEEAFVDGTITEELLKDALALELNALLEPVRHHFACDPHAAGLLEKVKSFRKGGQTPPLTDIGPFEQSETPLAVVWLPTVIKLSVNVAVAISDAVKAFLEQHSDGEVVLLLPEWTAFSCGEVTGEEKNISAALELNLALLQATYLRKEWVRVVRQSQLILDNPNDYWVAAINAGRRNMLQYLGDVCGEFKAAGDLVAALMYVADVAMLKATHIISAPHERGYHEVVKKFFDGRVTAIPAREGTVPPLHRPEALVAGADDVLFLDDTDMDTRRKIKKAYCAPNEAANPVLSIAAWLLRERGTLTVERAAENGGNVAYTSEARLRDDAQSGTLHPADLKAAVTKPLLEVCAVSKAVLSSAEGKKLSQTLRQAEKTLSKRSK

[8] = molecular target: T4, Tyrosyl-tRNA synthetase, putative (Trypanosoma cruzi (strain CL Brener)); test: Trypanosoma cruzi tyrosyl tRNA synthetase (TcYRS) SOP; type: functional; conditions: 30 µM
[9] = molecular target: Chromo domain-containing protein 1 (Saccharomyces cerevisiae (strain ATCC 204508 / S288c) (Baker's yeast)) (UniProt P32657); test: ScCHD-1 Enzyme Inhibition Assay; type: functional; conditions: 30 µM; further: in the data most compounds retested in dose-response had high values
Chromo domain-containing protein 1 (Saccharomyces cerevisiae (strain ATCC 204508 / S288c) (Baker's yeast)), sequence (P32657 whole entry, the tested form may be a part): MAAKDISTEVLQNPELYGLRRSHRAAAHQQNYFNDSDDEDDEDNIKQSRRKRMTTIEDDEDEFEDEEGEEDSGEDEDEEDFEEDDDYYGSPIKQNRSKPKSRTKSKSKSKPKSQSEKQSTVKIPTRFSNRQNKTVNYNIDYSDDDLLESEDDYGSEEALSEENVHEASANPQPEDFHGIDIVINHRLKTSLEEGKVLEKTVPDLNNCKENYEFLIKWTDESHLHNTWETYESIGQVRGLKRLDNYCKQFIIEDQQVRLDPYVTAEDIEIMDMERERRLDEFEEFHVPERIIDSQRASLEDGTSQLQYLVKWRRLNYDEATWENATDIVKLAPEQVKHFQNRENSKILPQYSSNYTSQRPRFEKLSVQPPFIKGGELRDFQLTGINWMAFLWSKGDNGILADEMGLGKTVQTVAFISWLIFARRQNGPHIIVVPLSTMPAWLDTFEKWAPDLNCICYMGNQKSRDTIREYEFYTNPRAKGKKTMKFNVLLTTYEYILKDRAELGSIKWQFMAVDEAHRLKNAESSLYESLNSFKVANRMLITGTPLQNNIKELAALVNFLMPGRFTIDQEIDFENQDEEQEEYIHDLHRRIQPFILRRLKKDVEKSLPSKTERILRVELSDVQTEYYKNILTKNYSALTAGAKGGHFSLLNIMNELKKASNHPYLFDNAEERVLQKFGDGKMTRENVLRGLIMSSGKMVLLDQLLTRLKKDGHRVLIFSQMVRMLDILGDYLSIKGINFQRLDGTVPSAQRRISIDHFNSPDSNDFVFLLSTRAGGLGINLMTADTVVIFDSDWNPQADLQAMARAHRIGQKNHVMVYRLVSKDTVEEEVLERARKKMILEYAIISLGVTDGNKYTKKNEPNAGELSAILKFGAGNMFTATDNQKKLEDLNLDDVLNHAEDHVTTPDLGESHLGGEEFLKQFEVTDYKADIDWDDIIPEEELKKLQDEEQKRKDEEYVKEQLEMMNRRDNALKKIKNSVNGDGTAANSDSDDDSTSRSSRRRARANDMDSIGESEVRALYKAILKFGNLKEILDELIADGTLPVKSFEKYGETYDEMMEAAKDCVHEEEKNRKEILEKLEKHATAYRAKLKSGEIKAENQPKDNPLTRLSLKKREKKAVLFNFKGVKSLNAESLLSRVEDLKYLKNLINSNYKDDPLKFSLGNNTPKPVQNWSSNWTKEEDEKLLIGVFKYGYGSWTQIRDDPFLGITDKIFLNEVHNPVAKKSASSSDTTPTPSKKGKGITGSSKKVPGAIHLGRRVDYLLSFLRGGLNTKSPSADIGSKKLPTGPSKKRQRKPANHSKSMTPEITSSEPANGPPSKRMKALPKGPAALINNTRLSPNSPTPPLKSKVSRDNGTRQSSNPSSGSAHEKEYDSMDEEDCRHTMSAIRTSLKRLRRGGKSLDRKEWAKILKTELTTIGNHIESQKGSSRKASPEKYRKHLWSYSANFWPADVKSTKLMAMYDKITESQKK

Protein translocase subunit SecA (Escherichia coli (strain K12)), sequence (P10408 whole entry): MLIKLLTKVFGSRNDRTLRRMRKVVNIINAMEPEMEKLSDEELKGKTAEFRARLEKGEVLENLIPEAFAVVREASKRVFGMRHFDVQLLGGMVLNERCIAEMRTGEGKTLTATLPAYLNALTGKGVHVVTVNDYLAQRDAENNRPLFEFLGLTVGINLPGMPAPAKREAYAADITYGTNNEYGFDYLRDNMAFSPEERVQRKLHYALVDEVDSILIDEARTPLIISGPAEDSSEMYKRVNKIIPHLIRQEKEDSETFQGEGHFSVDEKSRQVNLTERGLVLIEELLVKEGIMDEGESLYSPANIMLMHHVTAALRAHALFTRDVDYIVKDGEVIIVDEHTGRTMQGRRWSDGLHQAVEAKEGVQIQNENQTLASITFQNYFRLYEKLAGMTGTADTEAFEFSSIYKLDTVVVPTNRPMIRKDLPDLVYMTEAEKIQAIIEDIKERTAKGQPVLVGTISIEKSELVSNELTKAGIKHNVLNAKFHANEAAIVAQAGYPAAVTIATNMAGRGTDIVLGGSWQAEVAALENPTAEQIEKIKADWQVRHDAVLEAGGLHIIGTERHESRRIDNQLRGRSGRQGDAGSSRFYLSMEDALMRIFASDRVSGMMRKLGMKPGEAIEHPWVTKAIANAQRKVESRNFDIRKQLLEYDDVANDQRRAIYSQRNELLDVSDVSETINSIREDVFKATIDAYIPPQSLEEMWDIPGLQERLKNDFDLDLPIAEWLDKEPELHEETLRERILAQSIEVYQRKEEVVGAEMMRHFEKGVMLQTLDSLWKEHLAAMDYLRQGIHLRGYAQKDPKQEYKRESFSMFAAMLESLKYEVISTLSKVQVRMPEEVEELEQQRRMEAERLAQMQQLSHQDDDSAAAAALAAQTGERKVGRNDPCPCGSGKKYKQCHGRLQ

Compound | Percent Effect [1] [%] | Percent Effect [2] [%] | Percent Effect [3] [%] | Percent Effect [4] [%] | Percent Effect (Trypanosoma cruzi) [%] | Percent Effect [5] [%] | Percent Effect [6] [%] | Percent Effect (Homo sapiens) [%] | Percent Effect [7] [%] | Percent Effect [8] [%] | Percent Effect [9] [%]
CC(=O)NCCNC(=O)c1sc(-c2ccc(C)cc2C)nc1C | -2.37 | 10.8 | -0.818 | -4.19 | -7.89 | 3.51 | 8.26 | 10.8 | 4.95 | 11 | 7.83
O=C1CCCCN1c1cccc(CNC2CCCC2)c1 | -1.28 | 0 | 5.47 | 3.26 | 2.06 | 2.74 | 8.49 | -9.59 | 2.86 | 7.06 | -7.72
Cc1nccn1CC1CCCN1S(=O)(=O)Cc1ccccc1F (stereo not given) | -5.1 | 22.8 | 1.28 | -4.39 | -1.79 | 1.14 | 2.05 | 13.2 | 4.43 | 21.5 | -7.01
Cc1noc(C)c1CN1CCN(Cc2nccn2C)C(C)C1 (stereo not given) | 0.213 | 10.1 | -9.19 | 2.86 | -10.1 | 5.7 | 5.65 | 18.5 | -0.493 | 11.4 | -5.78
CC1CCCN(Cc2coc(-c3cccc(F)c3)n2)C1 (stereo not given) | -5.97 | 2.6 | 8.2 | 7.31 | 1.31 | 2.49 | -0.507 | 3.77 | 5.83 | 2.44 | 0.197
